# Assay outcomes as filed in PubChem BioAssay.
# SW480 rereplic: DNA re-replication induction in SW480 cells | SW480 DNA re-replication, Hoechst DNA content imaging, 48 h | Potency, µM (titrated, usually from 46.1 µM), most hits filed as activators | 340,000 compounds, 1.8% hits | AID 624297; also: nearly all actives have a fitted effect of over 55% in size
#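 Treated cells incubate 48 hr (37 C, 5% CO2), are stained 40 min with Hoechst, and nuclear fluorescence is enumerated; a rise in nuclei with high DNA signal marks re-replication.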
# PINK1 expr mod: modulators of PINK1 expression. PINK1 immunofluorescence, high-content cytometry, 24 h. Potency, µM (doses to about 76.6 µM), usual class: activators. 410,000 compounds, 0.2% hits. AID 624263; active = well fitted activation curve with a large enough effect; inconclusive = small, poorly fitted or top-dose-only effect; cell line not stated here; also: nearly all actives have a fitted effect of over 65% in size
#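 Measures PINK1 amount and localization on or inside mitochondria by immunofluorescence. Stable cells get compounds at 5 concentrations for 24 hours before fixation and staining; CCCP controls included.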
# 12-LOX inh: inhibitors of human 12S-lipoxygenase ALOX12; purified 12hLO, xylenol orange hydroperoxide absorbance; Potency, µM (doses to about 108 µM), usual class: inhibitors; 580,000 compounds, 1.1% hits
# Target sequence (P18054 whole entry, looked up): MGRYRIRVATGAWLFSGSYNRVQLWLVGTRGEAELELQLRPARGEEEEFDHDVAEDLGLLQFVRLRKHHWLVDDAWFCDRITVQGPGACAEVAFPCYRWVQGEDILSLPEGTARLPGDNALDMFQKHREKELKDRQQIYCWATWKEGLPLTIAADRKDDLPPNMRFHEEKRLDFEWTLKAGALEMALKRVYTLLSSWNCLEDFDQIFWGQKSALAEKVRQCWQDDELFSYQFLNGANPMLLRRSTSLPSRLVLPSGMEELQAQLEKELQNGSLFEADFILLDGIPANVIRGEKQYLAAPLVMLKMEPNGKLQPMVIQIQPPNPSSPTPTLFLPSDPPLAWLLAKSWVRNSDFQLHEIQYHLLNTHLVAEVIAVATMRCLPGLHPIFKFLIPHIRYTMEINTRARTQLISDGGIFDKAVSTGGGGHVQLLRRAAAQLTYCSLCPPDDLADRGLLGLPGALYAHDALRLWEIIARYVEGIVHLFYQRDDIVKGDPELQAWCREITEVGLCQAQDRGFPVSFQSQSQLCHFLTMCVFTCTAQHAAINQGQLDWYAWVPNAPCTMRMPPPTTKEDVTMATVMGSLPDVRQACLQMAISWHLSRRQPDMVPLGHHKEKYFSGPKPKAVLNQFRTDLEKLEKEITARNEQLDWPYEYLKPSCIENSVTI
#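 Purified human 12hLO (150 nM final) in 25 mM Hepes, 0.01% Triton X-100, pH 7.0 was preincubated 15 min at room temperature with compound. Then 40 uM arachidonic acid was added, 30 min. Hydroperoxide was read by Fe-XO absorbance ratio 573/405 nm.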
# KB-3-1 cytotox: kills parental KB-3-1 adenocarcinoma cells; KB-3-1 viability, CellTiter-Glo ATP luminescence, 72 h; 400,000 compounds, 1.4% hits; Potency, µM (top dose mostly 46.1 µM), actives largely listed as cytotoxic; also: nearly all actives have a fitted effect of over 60% in size
#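 Cells are dispensed, compounds pinned in, plates held at 37 °C for 72 h, then CellTiter-Glo is added and luminescence read after 10 minutes. Cell line: parental KB-3-1 in phenol-red-free DMEM, 10% FBS.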
# MCF10A rereplic: DNA re-replication induction in MCF 10a cells. Potency, µM (series often up to 46.1 µM), hits mostly activators. MCF 10A DNA re-replication, Hoechst nuclear intensity, 48 h. AID 624296. 350,000 compounds, 2.9% hits; also: nearly all actives have a fitted effect of over 50% in size
# KB-V1 MDR tox: KB-V1 MDR subline cytotoxicity | Potency, µM (top dose mostly 46.1 µM), hits mostly cytotoxic | AID 1347076 | 400,000 compounds, 3.4% hits | KB-V1 MDR cells viability, CellTiter-Glo, 72 h; also: nearly all actives have a fitted effect of over 60% in size
#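 Drug-selected KB-V1 cells, grown in DMEM lacking phenol red with 10% FBS, receive compound titrations; after three days at 37 degrees C, surviving cell ATP is quantified by CellTiter-Glo luminescence and responses normalized and curve-fitted.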
# Numbers stand for hits; - = inactive; ? = inconclusive; . = no result shown. Only some compounds are listed: those with a hit (about 5.8% of all), similar ones and a draw of the others. Unless noted, calls follow the shape of the dose curve; as a rule, active = well fitted curve in the direction sought with a large enough effect; inconclusive = small, poorly fitted or top-dose-only effect, or another doubt; inactive = no such curve, though single readings can be large; an effect the other way counts as inactive or inconclusive.
SMILES,SW480 rereplic,PINK1 expr mod,12-LOX inh,KB-3-1 cytotox,MCF10A rereplic,KB-V1 MDR tox
Nc1nc(-c2ccc(Br)cc2)cs1,-,-,44.7µM,?,?,-
O=C(CSc1nc(NS(=O)(=O)c2ccccc2)cc(=O)[nH]1)Nc1ccc(Cl)cc1,-,-,?,?,-,-
COc1ccccc1Nc1nc(N)nc(CCl)n1,11.6µM,-,-,-,?,?
CCOC(=O)c1[nH]c(C)c(C(=O)c2cc(F)ccc2F)c1C,1µM,?,-,0.92µM,1.2µM,?
COc1cccc(CNC(=O)c2nc(-c3ccccc3)oc2C)c1,.,.,-,.,.,.
COc1cccc(Nc2nc(-c3sc(C)nc3C)cs2)c1,-,-,-,-,?,-
CCc1nc2c(NC(=O)Nc3cccc(C(=O)OC)c3)cccn2n1,.,.,70.8µM,.,.,.
COc1ccc(-c2[nH]c(-c3ccccc3)nc2SCC(=O)NCc2ccco2)cc1OC,-,-,-,-,-,?
Cc1sc2nc(CSCC(=O)Nc3ccccc3C#N)[nH]c(=O)c2c1C,-,-,-,-,-,21µM
COc1ccc(OC)c(C2=NOC(C(=O)NCc3cccs3)C2)c1 (centres undefined),?,-,-,20.6µM,?,?
Cc1cc(N)n2nc(C)c(-c3ccc(Cl)cc3)c2n1,-,-,-,-,-,?
COc1ccc2c(CNCc3cccs3)c(C(=O)O)n(Cc3ccc(F)cc3Cl)c2c1,.,-,-,-,.,?
CCNC(=O)CSc1nc2ccccc2c(=O)n1-c1cc(OC)ccc1OC,-,-,-,-,-,18µM
CNC(=S)N(C)/N=C1/C(=O)N(Cc2c(Cl)cccc2Cl)c2ccccc21,?,-,?,-,18µM,?
Cc1ccc(-c2nnn(Cc3coc(-c4ccccc4)n3)n2)cc1,.,.,-,.,.,.
CCN(CC)c1ccc(/C=C/c2cccc[n+]2C)c(OC)c1,18µM,10µM,?,0.65µM,?,-
Brc1ccc2[nH]c3c(c2c1)CCC3,-,-,-,?,-,-
CCCNC(=O)CCc1ccc(C#N)cc1,.,.,-,.,.,.
O=C(/C=C/c1ccccc1)CC(O)(c1ccccc1)C(F)(F)C(F)F (centres undefined),-,-,-,-,-,?
CCOCCCNC(=O)c1ccc2c(c1)N=C(CC)c1cc(Br)ccc1S2,1.8µM,-,-,1µM,?,0.52µM
C/C(=N\Nc1ccc([N+](=O)[O-])cc1)c1ccc(O)cc1,23µM,-,?,-,15µM,-
Cc1ccc(NC(=O)Cn2nc(C(F)(F)F)c3c2CCCC3)cc1C,.,-,-,-,.,-
CCn1nc(C(=O)NC(CC(=O)OC)c2ccc(F)cc2)c2ccccc2c1=O (centres undefined),.,.,-,.,.,.
COC(=O)c1ccc2nc(-c3ccc(F)cc3)c(Cc3ccsc3)n2c1,.,-,7.1µM,-,.,-
COCCNC(=S)Nc1ccc2nc(N3CCOCC3)cc(C)c2c1,-,-,?,-,-,-
SMILES,SW480 rereplic,PINK1 expr mod,12-LOX inh,KB-3-1 cytotox,MCF10A rereplic,KB-V1 MDR tox
O=S(=O)(N/N=C/c1cn(Cc2ccccc2)c2ccccc12)c1ccccc1,-,-,-,?,?,20.6µM
COCCN1C(=O)c2ccccc2C(C(=O)Nc2nc(C)c(C)s2)C12CCCCC2 (centres undefined),.,.,-,.,.,.
Cn1nnnc1NCc1ccc(-c2ccc(Br)cc2)o1,.,.,-,.,.,.
CCOC(=O)C1=C(C)NC(SCC(=O)OC)=C(C#N)C1c1ccc(C(=O)OC)cc1 (centres undefined),-,-,-,-,?,-
CCN(Cc1ccccc1)S(=O)(=O)CCNC(=O)c1ccccc1,-,-,-,-,-,21µM
CCc1ccc(NC(=O)Cn2nnc(C(=O)NCc3cccs3)c2N)cc1,-,-,-,-,-,-
O=S(=O)(NCCc1csc(-c2ccc(F)cc2)n1)c1ccc(Cl)cc1,.,-,28µM,?,.,-
Cc1cccc(C(=O)NCCc2nc3ccccc3n2Cc2ccc(Cl)cc2)c1,.,-,-,?,.,10.3µM
CS(=O)(=O)N(CC(=O)NC1CCCC1)Cc1ccc(Cl)cc1,-,-,-,-,-,15µM
CC(=NO)C1CCC2C3CCC4CC(=NO)CCC4(C)C3C(C)(O)CC12C (centres undefined),-,-,-,-,-,11.6µM
NNc1cccc(S(=O)(=O)c2cccc(NN)c2)c1,.,.,11µM,.,.,.
O=C(c1cccc(Cl)c1)N1CCN(c2ccc3c(c2)C2CC3CCN2C(=O)OCc2ccccc2)CC1 (centres undefined),.,-,?,?,.,16µM
O=C(Nc1ccc(Cl)cc1C(F)(F)F)c1cccc(Cl)c1Cl,.,.,-,.,.,.
CC1CCc2nc3ccccc3c(C(=O)OCC(=O)N3CCc4ccccc43)c2C1 (centres undefined),-,-,-,?,-,2.06µM
CCCCOC(=O)NC1CCc2cc(OC)c(OC)c(OC)c2-c2ccc(SC)c(=O)cc21 (centres undefined),?,-,-,0.146µM,?,0.291µM
CCC(C)n1c(SCC(=O)N2CCOCC2)nc2c1c(=O)n(C)c(=O)n2C (centres undefined),.,.,-,.,.,.
COc1ccc(CNc2ncnc3c2[nH]c2ccccc23)cc1,-,?,-,-,?,13µM
N#Cc1cccc(CN2C[C@@H](CO)[C@H](c3ccccn3)C2)c1,.,.,-,.,.,.
CCCCC(=O)Nc1cccc(-c2csc(-c3ccccc3)n2)c1,?,-,-,-,25.9µM,-
O=C(NCCc1ccc(F)cc1)Nc1ccc([N+](=O)[O-])cc1,-,?,-,?,?,-
CC(C)c1ccccc1NC(=O)c1cnc2ccccc2n1,.,.,-,.,.,.
COc1cc(OC)c(OC)cc1CNC(=O)c1ccc(S(=O)(=O)N2CCCCC2)cc1,-,-,-,-,-,7.3µM
Cc1[nH]c2ccc(F)cc2c1CC(=O)NCC(C)(C)CN(C)C,.,.,-,.,.,.
CCOC(=O)CN1N=C(/C=C/c2ccc(OCC)cc2)CCC1=O,-,-,-,-,-,?
O=C(Nc1ccccc1)N1CCC2(CC1)SCC(=O)N2c1ccccc1,.,.,-,.,.,.
SMILES,SW480 rereplic,PINK1 expr mod,12-LOX inh,KB-3-1 cytotox,MCF10A rereplic,KB-V1 MDR tox
O=C(O)CCC(=O)Nc1cccc2cccnc12,-,-,-,-,-,-
O=C(O)CNS(=O)(=O)c1ccc2c(c1)Cc1cc(S(=O)(=O)NCC(=O)O)ccc1-2,-,-,8.9µM,-,-,-
COc1ccc(S(=O)(=O)N2CCN(Cc3cc4c(cc3Br)OCCO4)CC2)cc1,-,-,?,-,-,15µM
Cc1cc(C)n(NC(=S)NC2CCCC2)c(=O)c1C#N,?,-,?,-,23.1µM,-
O=S(=O)(NCCSc1nnnn1-c1ccccc1)c1cccs1,-,-,-,-,-,16µM
COc1cc(C(=O)OCC(=O)c2cc(C)n(C)c2C)cc(OC)c1OC,?,-,-,?,?,5.17µM
